Rows were chosen to be rich in hits. Some 8.2% of all compounds tested hit in one or more screens of this group.
SW480 rereplic: induces DNA re-replication in SW480 colon adenocarcinoma cells; AID 624297; actives 1.8% (n = 340,000); Potency, µM (top dose mostly 46.1 µM), without a hit: at the top dose re-replication activation, hits mostly activators; SW480 DNA re-replication, Hoechst DNA content imaging, 48 h; also: % of control where 0% means no effect; nearly all actives have a fitted effect of over 55% in size
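DNA re-replication was detected as more nuclei of elevated Hoechst intensity after 48 hr exposure to compound (23 nL pinned per well of 250 cells).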
KB-V1 cytotox: kills drug-selected multidrug resistant KB-V1 cells; KB-V1 MDR cells viability, CellTiter-Glo, 72 h; AID 1347076; actives 3.4% (n = 400,000); Potency, µM (doses to about 46.1 µM), usual class: cytotoxic; also: % is scaled to controls: 0 for no effect and ±100 for the full control effect; nearly all actives have a fitted effect of over 60% in size
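Compound-treated KB-V1 multidrug-resistant cells, 72 h, 37 degrees C; viability by CellTiter-Glo. Fitted qHTS curves give the values.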
KB-3-1 cytotox: KB-3-1 parental cell cytotoxicity. KB-3-1 viability, CellTiter-Glo ATP luminescence, 72 h. Potency, µM (series often up to 46.1 µM), hits mostly cytotoxic. actives 1.4% (n = 400,000). AID 1347075; also: % is scaled to controls: 0 for no effect and ±100 for the full control effect; nearly all actives have a fitted effect of over 60% in size
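Cytotoxicity measured as CellTiter-Glo luminescence after 72 h at 37 C. Compound titrations were pinned onto drug-naive KB-3-1 parental adenocarcinoma cells grown in DMEM with 10% FBS, and normalized data fitted to concentration-response curves.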
ELG1 repair inh: inhibitors of ELG1-dependent DNA repair in HEK293T cells; HEK293T ELG1-luciferase reporter, luminescence, 16 h; DNA damage induced by 5-fluorouridine; Potency, µM (titrated, usually from 46.1 µM), without a hit: top-dose activity change, negative = inhibition, usual class: inhibitors; actives 2.3% (n = 330,000); AID 504467; also: % is scaled to controls: 0 for no effect and ±100 for the full control effect; nearly all actives have a fitted effect of over 55% in size
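In this reporter screen, reduction of luminescence relative to DMSO vehicle indicated activity. Compounds and 5-fluorouridine were added together to 2,000 cells per well, incubated for 16 hr at 37 °C, then developed with ONE-Glo.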
MCF10A rerep: inducers of DNA re-replication in MCF 10A breast cells. AID 624296. actives 2.9% (n = 350,000). Potency, µM (highest dose often 46.1 µM), inactives show at the highest dose activity, positive = re-replication, hits mostly activators. MCF 10A DNA re-replication, Hoechst nuclear intensity, 48 h; also: % of control where 0% means no effect; nearly all actives have a fitted effect of over 50% in size
Starred values were filed as active, the others as inactive; i = inactive; ? = inconclusive; . = no result shown. Calls follow the shape of the dose curve; as a rule, active = well fitted curve in the direction sought with a large enough effect; inconclusive = small, poorly fitted or top-dose-only effect, or another doubt; inactive = no such curve, though single readings can be large; an effect the other way counts as inactive or inconclusive. Potency is read from the fitted curve at half-maximal effect.

SMILES	SW480 rereplic	KB-V1 cytotox	KB-3-1 cytotox	ELG1 repair inh	MCF10A rerep
CC1CN(S(=O)(=O)c2cccc3nsnc23)CC(C)O1 (centres undefined)	21%	i	?	0%	18µM*
O=C(N=Nc1c(O)n(Cc2ccccc2)c2ccccc12)c1ccc(O)cc1	-10%	15µM*	?	?	6%
CCC(C)NC(=O)c1ccc(NC(=O)C2=C(C)OCCS2)cc1 (centres undefined)	-2%	i	i	-1%	-1%
COc1ccc(S(=O)(=O)Nc2ccc(Cl)cn2)c(C)c1C	-2%	23µM*	i	?	-2%
Cc1ccc(C)c(Nc2cc(C)nc(-c3ccccc3O)n2)c1	?	i	2.6µM*	?	?
O=C(CCSc1ccc(F)cc1)Nc1ccc(-n2cnnn2)cc1	-3%	?	i	18µM*	1%
O=S(=O)(Nc1cccc2ccccc12)N1CCCC1	5%	?	i	4%	8.2µM*
COC(=O)c1cc(C(=O)N2CCN(c3cccc(Cl)c3)CC2)cc([N+](=O)[O-])c1	0.73µM*	?	1µM*	?	?
CNc1ncnc2c1ncn2[C@H]1CN(Cc2ccc(F)cc2)C[C@@H](CO)O1	.	i	i	.	.
Cc1ccc(NC(=O)CN(C)C(=O)Cc2coc3cc(C)c(C)cc23)cc1	-26%	i	i	.	3%
Nc1nc(COC(=O)c2ccc3c(c2)OCCO3)nc(Nc2ccccc2)n1	-2%	21µM*	i	-22%	12%
CC(C)c1cc(C(C)C)c(S(=O)(=O)N2c3ccccc3[C@@]3(Br)C[C@H]4C(=O)N[C@@H](Cc5ccccc5)C(=O)N4[C@@H]23)c(C(C)C)c1	?	?	16µM*	.	-28%
N#CC1=C(N)OC2=C(CCc3ccccc32)C1c1ccccc1 (centres undefined)	0.73µM*	1.5µM*	0.58µM*	?	?
Cc1ccc(NC(=O)c2cn(-c3ccccc3)nc2-c2ccccc2)cc1	.	?	i	.	.
COc1ccccc1-c1cc(NC=O)c2ncc(-c3ccc(F)cc3)n2c1	.	9.2µM*	16µM*	.	.
O=C(C[C@H]1C[C@H](C(=O)N2CCOCC2)[C@@]2(CCC3CCCC3)c3[nH]c4cc(-c5ccco5)ccc4c3CCN2C1=O)NCc1ccco1	?	?	?	?	-16%
COc1cccc(-c2cc(C(F)(F)F)n3ncc(C(=O)NCC4CCCO4)c3n2)c1 (centres undefined)	-7%	?	i	6.5µM*	?
Cc1ccc(S(=O)(=O)NC2c3cccc4cccc(c34)C2Sc2nncn2C)cc1 (centres undefined)	2%	i	?	-2%	?
Cc1ccc(S(=O)(=O)Nc2ccc(NC(=O)c3cccnc3)cc2)cc1	0%	i	i	?	-38%
Cc1cccc(NC(=O)c2c(NC(=O)c3ccco3)sc3c2CCC(C)C3)c1 (centres undefined)	.	i	i	.	.
S=C(NCCc1ccccc1)Nc1cccc2cnccc12	-2%	8.2µM*	4.1µM*	1.5µM*	18%
COc1cc(C2C(C#N)=C(N)Oc3c2ccc2ccccc32)ccc1OCC(=O)Nc1cccc(C)c1 (centres undefined)	5%	?	?	9.2µM*	0%
NNC(=O)c1ccc(Cn2cccn2)o1	2.3µM*	i	i	6%	?
Cc1ccccc1C(=O)n1nc(-c2ccco2)nc1NCc1ccc(Cl)cc1	.	i	i	.	.
COc1ccc(OC)c(NC(=O)C2CCCN(S(=O)(=O)c3cccc4nsnc34)C2)c1 (centres undefined)	-4%	i	i	21µM*	-3%
O=C(C[n+]1cccc(Br)c1)c1ccc(I)cc1	.	i	i	.	.
COc1ccc(-c2csc(NC(=O)Cc3cc(OC)c(OC)c(OC)c3)n2)cc1OC	2%	6.5µM*	i	?	3%
COc1cc(/C(O)=C(\C#N)c2nc3ccccc3[nH]2)cc(OC)c1OC	?	i	i	-6%	15µM*

Bioassay records deposited in PubChem by National Center for Advancing Translational Sciences (NCATS).
